# Measured values: PubChem BioAssay (NCI)
# Compounds without any hit were thinned out: in the full panel of roughly 83,000, 20% have a hit.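 96-well plates, one dose, 48 hours. Percent growth reported; active if below 10.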 Unmarked numbers belong to inactive results. Active and inactive are the calls of the source.
# System: BT-549 breast
# Assay: NCI-60 one-dose screen, 48 h (100 = growth as untreated, 0 = no growth, -100 = all killed)
# Conditions: 10 µM unless noted
row,Compound,growth [%]
1,O=C(OCc1ccccc1)n1nnc2ccccc21,100
2,COC1(OC)C2(Cl)C(Cl)=C(Cl)C1(Cl)C1COCC12 (stereo not given),105
3,COc1cc(C(=O)NC(=S)NCc2ccncc2)cc(OC)c1OC,102
4,Nc1ncnc2c1ncn2C1OC(CO)C2OC21 (stereo not given),110
5,CC(C)(C)[Si](C)(C)OCC1OC(n2cnc3c(N)ncnc32)CC1OS(C)(=O)=O (stereo not given),107
6,Cc1ccc(C)c(CCO)c1,94.3
7,CC(=O)CSc1ncnc2nc[nH]c12,102
8,CCOC(OCC)C(=O)c1ccccc1,101
9,CCCCCCCCCCCCCCCCOc1ccccc1NC(=O)CC(C)=O,90.9
10,CC1(c2ccccc2)CO1 (stereo not given),112
11,Cc1ccc(C)c(CN(C)C)c1O,99.2
12,O=Cc1ccc(O)c(O)c1,101
13,C/C(=N\N=C(/C)c1cccc([N+](=O)[O-])c1)c1cccc([N+](=O)[O-])c1,46.6
14,CCN(CC)CCCC(C)NC(=S)N/N=C(\C)c1ccccn1 (stereo not given),65.5
15,COc1ccc(-c2csc(NC(=O)Nc3nc(-c4ccc(OC)cc4)cs3)n2)cc1,79.9
16,Cc1cc(Cc2ccccc2)c(O)c(Cc2ccccc2)c1,84.1
17,NNc1ncnc2nc[nH]c12,85

row,Compound,growth [%]
1,CCCOCc1cn[nH]n1,109
2,CCN(C(=O)Nc1ccccc1Cl)c1ccccc1,106
3,Cc1ccc(O)c(N)c1,95.2
4,CC(C)(C)NCCC(O)c1cc(C(F)(F)F)nc2c(C(F)(F)F)cccc12 (stereo not given),86.5
5,c1cc(CNCCNCc2ccncc2)ccn1,117
6,CC(C)Sc1ncnc2nc[nH]c12,121
7,Cc1cc2nc(C)c(C)nc2cc1C,100
8,NNC(=O)CCCCl,119
9,COc1cccc(N=CNc2cccc(OC)c2)c1,101
10,Cc1c(Cl)cccc1NC(=S)NC(=O)c1ccccc1,115
11,Cc1[nH]c(=S)[nH]c(=O)c1C,99.7
12,COc1cc(-c2ccc(NC(=O)CC(C)=O)c(OC)c2)ccc1NC(=O)CC(C)=O,83.6
13,Clc1ncnc2nc[nH]c12,101
14,CN(C)c1ncnc2c1cnn2C,99.9
15,CC1CC(C)S(=O)(=O)C1 (stereo not given),103
16,Cc1cc(C(=O)NN)c(C#N)c(=O)[nH]1,109

# System: MDA-MB-435 melanoma
# Assay: as above
# Conditions: 10 µM unless noted
row,Compound,growth
1,O=C(OCc1ccccc1)n1nnc2ccccc21,101%
2,COC1(OC)C2(Cl)C(Cl)=C(Cl)C1(Cl)C1COCC12 (stereo not given),99%
3,CCOC(=O)CO,104%
4,COc1cc(C(=O)NC(=S)NCc2ccncc2)cc(OC)c1OC,104%
5,Nc1ncnc2c1ncn2C1OC(CO)C2OC21 (stereo not given),111%
6,CC(C)(C)[Si](C)(C)OCC1OC(n2cnc3c(N)ncnc32)CC1OS(C)(=O)=O (stereo not given),112%
7,Cc1ccc(C)c(CCO)c1,107%
8,CC(=O)CSc1ncnc2nc[nH]c12,89.7%
9,CCOC(OCC)C(=O)c1ccccc1,109%
10,CCCCCCCCCCCCCCCCOc1ccccc1NC(=O)CC(C)=O,102%
11,CC1(c2ccccc2)CO1 (stereo not given),113%
12,Cc1ccc(C)c(CN(C)C)c1O,109%
13,O=Cc1ccc(O)c(O)c1,102%
14,C/C(=N\N=C(/C)c1cccc([N+](=O)[O-])c1)c1cccc([N+](=O)[O-])c1,98.9%
15,Cc1nc(C)c(C(=O)O)cc1C(=O)O,110%
16,CCN(CC)CCCC(C)NC(=S)N/N=C(\C)c1ccccn1 (stereo not given),54.8%
17,COc1ccc(-c2csc(NC(=O)Nc3nc(-c4ccc(OC)cc4)cs3)n2)cc1,78.7%
18,NC(CSSCC(N)C(=O)O)C(=O)O (stereo not given),-15.1% (active)
19,Cc1cc(Cc2ccccc2)c(O)c(Cc2ccccc2)c1,98.1%

row,Compound,growth
1,NNc1ncnc2nc[nH]c12,51.3%
2,CCCOCc1cn[nH]n1,105%
3,CCN(C(=O)Nc1ccccc1Cl)c1ccccc1,98.3%
4,Cc1ccc(O)c(N)c1,112%
5,CC(C)(C)NCCC(O)c1cc(C(F)(F)F)nc2c(C(F)(F)F)cccc12 (stereo not given),82.3%
6,CC1CC2C3CCC4=CC(=O)CCC4(C)C3CCC2(C)C1(O)C(=O)CO (stereo not given),115%
7,c1cc(CNCCNCc2ccncc2)ccn1,112%
8,CC(C)Sc1ncnc2nc[nH]c12,97.4%
9,Cc1cc2nc(C)c(C)nc2cc1C,105%
10,NNC(=O)CCCCl,108%
11,COc1cccc(N=CNc2cccc(OC)c2)c1,102%
12,Cc1c(Cl)cccc1NC(=S)NC(=O)c1ccccc1,101%
13,Cc1[nH]c(=S)[nH]c(=O)c1C,105%
14,COc1cc(-c2ccc(NC(=O)CC(C)=O)c(OC)c2)ccc1NC(=O)CC(C)=O,105%
15,Clc1ncnc2nc[nH]c12,106%
16,CN(C)c1ncnc2c1cnn2C,103%
17,CC1CC(C)S(=O)(=O)C1 (stereo not given),106%
18,Cc1cc(C(=O)NN)c(C#N)c(=O)[nH]1,119%
